Test [1] is described as follows: ATG_E_Box_CIS: Attagene CIS-FACTORIAL HepG2 Assay for human Enhancer Box (E-box) (AID 2282936). The conditions noted are these: HepG2 E-box cis-reporter transcription, actives raise or lower the signal. The essentials: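 In this cell-based setup, HepG2 cells bearing transfected promoter-driven reporter units were exposed to chemicals for 24 h; reporter transcripts were amplified, 6-FAM-labelled, cut with HpaI and sized by capillary electrophoresis.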

A short description of test [2]: ATG_M_61_CIS: Attagene CIS-FACTORIAL HepG2 Assay for M61 Transcription Factor (Internal Marker) (AID 2282937). The conditions noted are these: HepG2 Attagene CIS-FACTORIAL M61 internal marker reporter; actives raise or lower the signal. The essentials:
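Background-control endpoint: HepG2 cells with cis-regulated reporter constructs, 24 h exposure, reporter mRNA detected via fluorescent primer extension and capillary electrophoresis; values from bidirectional fitting with DMSO baseline.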

A short description of test [3]: ATG_EGR_CIS: Attagene CIS-FACTORIAL HepG2 Assay for human Early Growth Response 1 (EGR1) (AID 2282938). Particulars: HepG2 Attagene CIS-FACTORIAL EGR reporter mRNA; actives raise or lower the signal. The essentials: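 Endpoint derived by bidirectional fitting versus DMSO vehicle. Method: cis-promoter reporter units transfected into HepG2, 24 h dosing, RNA isolation, RT-PCR with 6-FAM primer extension and HpaI digestion, then capillary electrophoresis fluorescence detection.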

A short description of test [4]: ATG_M_19_CIS: Attagene CIS-FACTORIAL HepG2 Assay for M19 Transcription Factor (Internal Marker) (AID 2282939). Particulars: HepG2 Attagene CIS-FACTORIAL M19 internal marker reporter; actives raise or lower the signal. The procedure, abridged:
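Chemical-treated HepG2 (24 h) with MRTU constructs; reporter transcripts detected by fluorescent RT-PCR fragment analysis on capillary electrophoresis. Internal background marker, DMSO as baseline.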

Test [5] can be described thus: ATG_ERE_CIS: Attagene CIS-FACTORIAL HepG2 Assay for Estrogen Response Element (ERE) (AID 2282940). The conditions noted are these: HepG2 ERE cis-reporter, Attagene RNA transcript; actives raise or lower the signal. The essentials:
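Human liver cells (HepG2) bearing transiently transfected, promoter-regulated reporter units were exposed 24 h. Reporter mRNA induction was detected by capillary electrophoresis of labelled RT-PCR products and fitted bidirectionally to DMSO.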

A short description of test [6]: ATG_Ets_CIS: Attagene CIS-FACTORIAL HepG2 Assay for human Erythroblast Transformation Specific (ETS) (AID 2282941). Particulars: HepG2 ETS cis-reporter transcription, actives raise or lower the signal. The procedure, abridged: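 RT-PCR/capillary electrophoresis fluorescence read-out of reporter mRNA; HepG2 transient multi-reporter transfection; 24 h compound exposure; gain or loss of signal fitted bidirectionally relative to DMSO.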

The target of test [7] is Hepatocyte nuclear factor 3-beta (Homo sapiens) (UniProt Q9Y261). Briefly: ATG_FoxA2_CIS: Attagene CIS-FACTORIAL HepG2 Assay for human Forkhead box A2 (FOXA2) (AID 2282942). The conditions noted are these: HepG2 cis-reporter transcription factor activity, 24 h; actives raise or lower the signal. The essentials: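 Measured: reporter mRNA induction or loss in HepG2 transiently carrying multiple cis-regulated reporter units, 24 h after dosing. Quantified by RT-PCR plus capillary electrophoresis, normalised to DMSO.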

A short description of test [8]: ATG_FoxO_CIS: Attagene CIS-FACTORIAL HepG2 Assay for human Forkhead box O (FoxO) (AID 2282943). Particulars: HepG2 Attagene cis-reporter, FoxO element, mRNA; actives raise or lower the signal. The essentials:
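HepG2 cells transiently transfected with cis-element-driven reporter units report endogenous FoxO activity. After 24 h chemical exposure, reporter mRNA quantified by RT-PCR, fluorescent labeling, HpaI digestion and capillary electrophoresis; bidirectional fit versus DMSO.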

A short description of test [9]: ATG_GATA_CIS: Attagene CIS-FACTORIAL HepG2 Assay for human GATA Binding Protein (AID 2282944). The conditions noted are these: HepG2 GATA cis-element reporter, Attagene multiplex mRNA; actives raise or lower the signal. The procedure, abridged:
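Transfected cis-reporter HepG2 cells were treated with chemicals for 24 hours. Total RNA was then converted to cDNA, amplified with reporter-specific primers and analysed by fluorescent capillary electrophoresis, using DMSO-treated wells as baseline.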

Test [10] is described as follows: ATG_GLI_CIS: Attagene CIS-FACTORIAL HepG2 Assay for human Zinc Finger Protein GLI1 (AID 2282945). Particulars: HepG2, Attagene cis-factorial reporter mRNA, GLI element; actives raise or lower the signal. The procedure, abridged:
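Transiently transfected HepG2 cells report endogenous transcription factor activity via cis-element-driven reporter units. After 24 h compound exposure, reporter mRNA was measured by RT-PCR with capillary electrophoresis; bidirectional fitting against DMSO baseline.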

A short description of test [11]: ATG_GRE_CIS: Attagene CIS-FACTORIAL HepG2 Assay for human Glucocorticoid Response Elements (GRE) (AID 2282947). Particulars: HepG2 GRE cis-reporter, Attagene multiplex mRNA; actives raise or lower the signal. The essentials: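 Fluorescence intensity of reporter-specific cDNA fragments, separated by capillary electrophoresis, provides the signal. Constructs carry cis-regulating promoters in transiently transfected HepG2 liver cells; 24 h incubation; fitting is bidirectional against DMSO.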

A short description of test [12]: ATG_ISRE_CIS: Attagene CIS-FACTORIAL HepG2 Assay for human Interferon Regulatory Factor 1 (IRF1) binding to an Interferon-Stimulated Response Element (ISRE) (AID 2282948). The conditions noted are these: HepG2 ISRE cis-reporter (Attagene), mRNA transcription readout; actives raise or lower the signal. The procedure, abridged:
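Read-out: fluorescent RT-PCR products resolved by capillary electrophoresis, reporting endogenous transcription factor activity via ISRE-driven reporter mRNA in transfected HepG2 cells dosed for 24 h; gain or loss fitted relative to DMSO.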

The nature of test [13]: ATG_M_32_CIS: Attagene CIS-FACTORIAL HepG2 Assay for M32 Transcription Factor (Internal Marker) (AID 2282949).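 Also: background control marker of the multiplexed CIS panel rather than a real target.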 The conditions noted are these: HepG2 Attagene cis-factorial M32 reporter, mRNA; actives raise or lower the signal. The essentials: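 HepG2 transfectants (cis-regulated reporter transcription units) dosed 24 h. Reporter mRNA by RT-PCR plus CE, analysed as gain or loss relative to DMSO.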

The nature of test [14]: ATG_M_06_CIS: Attagene CIS-FACTORIAL HepG2 Assay for M06 Transcription Factor (Internal Marker) (AID 2282950). Particulars: HepG2 Attagene CIS-FACTORIAL M06 internal marker reporter; actives raise or lower the signal. The procedure, abridged:
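Cells (HepG2, transiently carrying cis-driven reporter units) receive chemical for 24 h before RNA isolation. Reporter cDNA is PCR-amplified, FAM-labelled by primer extension, HpaI-digested and sized on a capillary analyser.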

The target in test [15] is Hypoxia-inducible factor 1-alpha (Homo sapiens) (UniProt Q16665). Nature of the test: ATG_HIF1a_CIS: Attagene CIS-FACTORIAL HepG2 Assay for human Hypoxia Inducible Factor 1 (HIF1A) (AID 2282951). The conditions noted are these: HepG2 Attagene cis-factorial HIF1a reporter transcription; actives raise or lower the signal. The procedure, abridged: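 Dosed 24 h, transfected HepG2 cells yielded total RNA whose reporter transcripts were RT-PCR-amplified and sized by capillary electrophoresis using fluorescent labelling; DMSO defined baseline, with gain and loss of signal both fitted.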

Test [16] has as its target Hepatocyte nuclear factor 6 (Homo sapiens) (UniProt Q9UBC0). Nature of the test: ATG_HNF6_CIS: Attagene CIS-FACTORIAL HepG2 Assay for human Hepatocyte Nuclear Factor 6 (HNF6) (AID 2282952). Particulars: HepG2 Attagene cis-factorial HNF6 reporter transcription; actives raise or lower the signal. The essentials: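 Twenty-four-hour chemical treatment of reporter-transfected HepG2 cells precedes RNA isolation, DNase-treated reverse transcription and PCR of reporter sequences. Labelled fragments are sized by capillary electrophoresis and fitted bidirectionally versus DMSO.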

Test [17] concerns the target Heat shock factor protein 1 (Homo sapiens) (UniProt Q00613). Nature of the test: ATG_HSE_CIS: Attagene CIS-FACTORIAL HepG2 Assay for human Heat Shock Transcription Factor 1 (HSE) (AID 2282953). The conditions noted are these: HepG2 HSE cis-reporter, Attagene RNA transcription; actives raise or lower the signal. The procedure, abridged:
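Liver-derived HepG2 cells carry transiently introduced multiple reporter units governed by cis promoters. Reporter RNA measured 24 h post-dose through reverse transcription, PCR amplification, fluorescent labelling and capillary electrophoresis, normalised to DMSO.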

The nature of test [18]: ATG_MRE_CIS: Attagene CIS-FACTORIAL HepG2 Assay for human Metal Responsive Element (MRE) (AID 2282954). Particulars: HepG2 MRE cis-reporter transcription, Attagene multiplex; actives raise or lower the signal. The essentials: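 Measured here is mRNA induction from an MRE cis-element reporter in HepG2 after 24 h, quantified by fluorescence of labelled RT-PCR products on capillary electrophoresis; gain- and loss-of-signal fits use DMSO as baseline.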

Test [19] is described as follows: ATG_PBREM_CIS: Attagene CIS-FACTORIAL HepG2 Assay for human Phenobarbital-responsive Enhancer Module (PBREM) (AID 2282955). The conditions noted are these: HepG2 PBREM cis-reporter, Attagene multiplexed transcription; actives raise or lower the signal. The essentials:
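Transfected liver-derived HepG2 cells exposed 24 h; PBREM reporter transcript quantified via RT-PCR and capillary electrophoresis, with activity in either direction referenced to DMSO.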

Test [20] has as its target Bile acid receptor (Homo sapiens) (UniProt Q96RI1). Nature of the test: ATG_IR1_CIS: Attagene CIS-FACTORIAL HepG2 Assay for human Nuclear Receptor Subfamily 1 Group H Member 4 (NR1H4), IR1 submotif (AID 2282946). Particulars: IR1 reporter transcription, actives raise or lower the signal. The procedure, abridged: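 Fluorescence of capillary-separated, HpaI-digested RT-PCR reporter products gave IR1-element mRNA induction in HepG2 cells 24 h after dosing. Endogenous transcription factors drove the cis-regulated reporters; activity was fitted bidirectionally against DMSO.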

Values joined by “and” are separate entries in the source; they are usually repeats but may differ in a detail not shown here. Equal entries are not always repeated. Some structures have more than one record in an assay (separate samples or runs), and their calls can disagree. Active and inactive are the calls of the source. The calls were made as follows: active = hit-call score of the fitted dose curve at least 0.9, where 1 is the maximum; inactive = score below 0.9.

Hepatocyte nuclear factor 3-beta (Homo sapiens), sequence (Q9Y261 whole entry, looked up): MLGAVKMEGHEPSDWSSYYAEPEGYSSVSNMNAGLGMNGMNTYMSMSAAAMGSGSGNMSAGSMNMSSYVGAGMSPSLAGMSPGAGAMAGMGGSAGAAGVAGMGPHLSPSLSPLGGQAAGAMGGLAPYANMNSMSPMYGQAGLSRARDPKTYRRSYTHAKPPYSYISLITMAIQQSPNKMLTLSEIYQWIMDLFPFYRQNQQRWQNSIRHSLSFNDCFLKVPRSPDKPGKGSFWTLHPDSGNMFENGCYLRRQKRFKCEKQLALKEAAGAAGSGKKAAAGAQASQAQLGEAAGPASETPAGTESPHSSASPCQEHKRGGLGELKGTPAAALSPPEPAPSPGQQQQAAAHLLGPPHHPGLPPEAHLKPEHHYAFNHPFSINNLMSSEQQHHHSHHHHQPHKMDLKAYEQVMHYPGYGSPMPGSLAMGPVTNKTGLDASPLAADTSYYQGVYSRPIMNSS
Hepatocyte nuclear factor 6 (Homo sapiens), sequence (Q9UBC0 whole entry, looked up, the tested form may be a part): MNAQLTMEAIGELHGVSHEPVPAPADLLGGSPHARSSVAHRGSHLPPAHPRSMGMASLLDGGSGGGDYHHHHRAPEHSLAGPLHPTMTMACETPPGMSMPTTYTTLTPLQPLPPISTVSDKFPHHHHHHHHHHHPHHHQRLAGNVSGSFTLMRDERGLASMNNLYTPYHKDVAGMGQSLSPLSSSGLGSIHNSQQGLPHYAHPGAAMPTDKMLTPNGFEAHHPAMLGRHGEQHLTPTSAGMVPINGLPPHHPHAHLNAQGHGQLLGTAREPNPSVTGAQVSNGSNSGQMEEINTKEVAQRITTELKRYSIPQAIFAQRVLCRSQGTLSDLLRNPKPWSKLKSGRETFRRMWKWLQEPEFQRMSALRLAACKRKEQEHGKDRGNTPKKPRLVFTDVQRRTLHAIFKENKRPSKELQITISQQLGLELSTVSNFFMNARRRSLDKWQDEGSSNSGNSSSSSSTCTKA
Heat shock factor protein 1 (Homo sapiens), sequence (Q00613 whole entry, looked up): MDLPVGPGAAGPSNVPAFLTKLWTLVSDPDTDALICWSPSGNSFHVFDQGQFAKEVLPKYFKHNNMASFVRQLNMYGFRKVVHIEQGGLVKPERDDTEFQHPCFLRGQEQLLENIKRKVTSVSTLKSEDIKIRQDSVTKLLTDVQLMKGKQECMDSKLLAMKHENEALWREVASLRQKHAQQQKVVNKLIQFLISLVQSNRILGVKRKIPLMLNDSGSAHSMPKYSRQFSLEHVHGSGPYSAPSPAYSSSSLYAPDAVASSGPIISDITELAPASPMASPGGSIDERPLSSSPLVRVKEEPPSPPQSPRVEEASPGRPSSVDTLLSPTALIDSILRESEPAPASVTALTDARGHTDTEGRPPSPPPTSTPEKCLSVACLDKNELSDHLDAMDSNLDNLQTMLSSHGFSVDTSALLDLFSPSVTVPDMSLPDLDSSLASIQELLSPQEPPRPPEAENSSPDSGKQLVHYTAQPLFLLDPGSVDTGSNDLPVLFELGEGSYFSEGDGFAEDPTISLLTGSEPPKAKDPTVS
Hypoxia-inducible factor 1-alpha (Homo sapiens), sequence (Q16665 whole entry, looked up): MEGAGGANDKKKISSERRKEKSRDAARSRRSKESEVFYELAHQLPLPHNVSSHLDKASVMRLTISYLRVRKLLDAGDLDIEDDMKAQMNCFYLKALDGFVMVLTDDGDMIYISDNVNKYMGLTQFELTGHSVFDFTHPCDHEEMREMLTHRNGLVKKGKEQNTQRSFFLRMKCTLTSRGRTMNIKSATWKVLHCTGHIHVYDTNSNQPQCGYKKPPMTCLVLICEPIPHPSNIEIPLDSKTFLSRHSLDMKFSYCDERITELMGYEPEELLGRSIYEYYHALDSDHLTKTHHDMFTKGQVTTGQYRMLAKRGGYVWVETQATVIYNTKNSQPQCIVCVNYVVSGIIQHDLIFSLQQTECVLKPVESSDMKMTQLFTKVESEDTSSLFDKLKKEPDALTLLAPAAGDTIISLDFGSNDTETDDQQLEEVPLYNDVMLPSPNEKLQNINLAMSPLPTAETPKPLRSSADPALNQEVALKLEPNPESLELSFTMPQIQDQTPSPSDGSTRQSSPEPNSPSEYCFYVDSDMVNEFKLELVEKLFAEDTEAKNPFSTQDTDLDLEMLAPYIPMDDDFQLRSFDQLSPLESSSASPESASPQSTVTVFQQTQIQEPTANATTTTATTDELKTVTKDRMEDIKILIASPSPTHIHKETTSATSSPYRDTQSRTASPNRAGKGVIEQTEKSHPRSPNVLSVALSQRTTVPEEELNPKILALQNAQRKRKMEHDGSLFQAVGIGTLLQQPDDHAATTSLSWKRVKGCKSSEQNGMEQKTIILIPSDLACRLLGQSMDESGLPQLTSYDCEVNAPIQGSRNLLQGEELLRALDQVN
Bile acid receptor (Homo sapiens), sequence (Q96RI1 whole entry, looked up): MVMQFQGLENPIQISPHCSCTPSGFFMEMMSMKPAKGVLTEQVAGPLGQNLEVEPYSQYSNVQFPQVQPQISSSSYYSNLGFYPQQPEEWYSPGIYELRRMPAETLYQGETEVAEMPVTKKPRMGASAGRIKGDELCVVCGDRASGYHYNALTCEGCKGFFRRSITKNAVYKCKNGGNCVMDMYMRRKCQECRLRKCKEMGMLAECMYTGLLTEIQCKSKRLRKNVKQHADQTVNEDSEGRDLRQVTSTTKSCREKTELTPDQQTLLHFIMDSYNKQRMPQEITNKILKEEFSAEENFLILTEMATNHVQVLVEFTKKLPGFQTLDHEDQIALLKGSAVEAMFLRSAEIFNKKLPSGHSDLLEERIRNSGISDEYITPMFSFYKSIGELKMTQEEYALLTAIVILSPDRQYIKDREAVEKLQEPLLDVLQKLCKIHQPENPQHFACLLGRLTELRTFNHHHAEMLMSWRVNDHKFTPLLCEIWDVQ

Take `O=C(O)C(F)(F)C(F)(F)C(F)(F)C(F)(F)C(F)(F)C(F)(F)C(F)(F)C(F)(F)C(F)(F)F`: the AC50 in test [1] is 88.6 µM (active); in test [3] it was 42.9 µM (active) and 22.2 µM (active); in test [12] it was 48.2 µM (active) and 33.8 µM (active) and 90.4 µM (active); in test [13], 78.3 µM (active); in test [15], 26.6 µM (active); in test [16] it was 58.9 µM (active). The AC50 was 50.3 µM (active) and 50 µM (active) in test [17]; 49.2 µM (active) and 42.6 µM (active) and 22.6 µM (active) in test [18]. The outcome in test [1], in test [2], in test [3], in test [4], in [5] and in [6] was inactive. In addition, the call in test [7], in [8], in test [9], in [10], in [11] and in test [13] was inactive. Also, the molecule was called inactive in test [14], in [15], in test [16], in test [17] and in test [19].
With `Oc1ccc(Cl)cc1Cl`, the outcome in test [1], in test [2], in test [3], in test [4], in [6] and in [7] was inactive. The call in [8], in test [9], in [10], in test [20], in test [11] and in test [12] was inactive. For the same molecule, the molecule was classed as inactive in test [13], in [14], in test [15], in test [16], in [17] and in [18]. Further, in [19], the outcome was inactive. The AC50 in [5] was 75.9 µM (active).
In the case of `CN(C)c1nc(=O)n(C2CCCCC2)c(=O)n1C`, the result in [2], in test [3], in test [4], in test [5], in [6] and in test [7] was inactive. The molecule was called inactive in test [8], in test [9], in test [10], in [20], in test [12] and in [13]. For the same molecule, the molecule was classed as inactive in test [14], in test [15], in test [16], in [17], in test [18] and in test [19].
Turning to `ClC1=C(Cl)[C@]2(Cl)[C@@H]3[C@@H](Cl)[C@H]4O[C@H]4[C@@H]3C1(Cl)C2(Cl)Cl`, the molecule was classed as inactive in [2], in test [5], in test [6], in test [7], in [8] and in test [10]. Further, the result in [11], in test [13], in test [14], in test [15], in test [16] and in [19] was inactive. In addition, the AC50 in test [3] was 54.9 µM (active); in [4], 179 µM (active); in [9] it was 162 µM (active); in [12], 57.6 µM (active); in test [17], 85.5 µM (active); in test [18], 100 µM (active).
Consider `C=CC(=O)NCNC(=O)C=C`, for which the call in test [2], in [3], in test [4], in test [5], in test [6] and in test [7] was inactive. For the same molecule, the molecule was classed as inactive in test [8], in test [9], in test [10], in test [11], in test [12] and in test [13]. The outcome in test [14], in test [15], in [16], in test [17], in test [18] and in [19] was inactive.
With `CCNc1nc(NC(C)C)nc(SC)n1`, the call in test [2], in test [3], in test [4], in test [6], in test [7] and in test [8] was inactive. Moreover, the result in test [9], in test [10], in test [12], in test [13], in test [14] and in [15] was inactive. Further, the molecule was called inactive in [16], in test [17], in [18] and in test [19].

These data come from PubChem BioAssay (EPA / NIEHS).
